# Most compounds without a hit are left out; they make up all but 18% or so of the library.
# TDP1 cell noCPT: qHTS for Inhibitors of human tyrosyl-DNA phosphodiesterase 1 (TDP1): qHTS in cells in absence of CPT. DT40 Tdp1-/- hTDP1 cells, no CPT, ATP luminescence, 48 h. Potency, µM (highest dose often 46.2 µM), without a hit: at the highest dose activity change, negative = growth inhibition, most hits filed as inhibitors. 420,000 tested, 15% active; further: potency means the concentration at half of the fitted maximal effect; nearly all actives have a fitted effect of over 55% in size
#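 Cells were dispensed at 400 per well, compounds added by pin tool, plates incubated ≥48 hr at 37 °C, then CellTiter-Glo added for 30 min at room temperature before luminescence reading. Line: DT40 Tdp1-/- complemented with hTDP1; camptothecin omitted.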
# VP16 counter: counter-screen for ROR gamma inhibitors: Gal4-VP16 reporter; Potency, µM (top dose mostly 53.6 µM), for inactives: at the highest dose activity, negative = inhibition, hits mostly inhibitors; AID 2546; 310,000 tested, 3.5% active; Drosophila S2 Gal4-VP16 UAS-luciferase, luminescence, 20 h;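 further: Gal4-VP16 expression switched on by copper sulfate through the metallothionein promoter; potency means the concentration at half of the fitted maximal effect; nearly all actives have a fitted effect of over 50% in size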
# IL-1B inflam inh: blocks inflammasome-driven IL-1 beta release | 360,000 tested, 4.7% active | THP-1 LPS/ATP IL-1B secretion, AlphaLISA, 16 h; hits give low values | AID 743279 | activity change, % at 57.5 µM; in the data active means activity change below about -50%; inconclusive means mostly about -30% to -49%
#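 Secreted IL-1B measured by AlphaLISA bead assay after 16 h compound exposure of THP-1 cells; compounds (final up to 57.5 uM) added 1 h before LPS (250 ng/mL) and ATP (1.25 mM) stimulation; lower signal means less secretion.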
# LDHA inh: LDHA (human) enzyme inhibition | purified LDHA, NADH/diaphorase-resazurin fluorescence; hits give low values | activity change, % (values are at about 110 or 230 µM) | 480,000 tested, 0.15% active | P00338; in the data active means activity change below about -30%; inconclusive means mostly about -25% to -30%;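 further: plate controls were DMSO wells for no effect and wells without enzyme for full effect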
#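 Remaining NADH was detected by diaphorase (0.133 mg/mL) converting 37 µM resazurin to fluorescent resorufin, read at 0 and 20 minutes. The preceding 5-minute room-temperature reaction used 2 nM LDHA, 0.2 mM sodium pyruvate and 0.06 mM NADH at pH 7.4.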
# TDP1 cell CPT: growth inhibition of DT40 Tdp1-/-;hTDP1 cells with camptothecin (screen for TDP1 inhibitors); chicken DT40 Tdp1-/-;hTDP1 cells + 20 nM CPT, ATP luminescence, 48 h; Potency, µM (titrated, usually from 46.2 µM), for the others: at the highest dose activity change, negative = growth inhibition, most hits filed as inhibitors; 420,000 tested, 12% active; further: potency means the concentration at half of the fitted maximal effect; nearly all actives have a fitted effect of over 55% in size
#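 Chicken DT40 Tdp1-/- cells stably complemented with human TDP1 were seeded at 400 cells/well in medium containing 20 nM camptothecin, exposed to pin-transferred compounds, and grown at 37 °C for at least 48 hr. Viability was read as ATP luminescence.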
# RORgamma inh: ROR gamma (mouse) transcription inhibition; P51450; Drosophila S2 Gal4-RORgamma UAS-luciferase reporter, 20 h; Potency, µM (doses to about 53.6 µM), for the others: top-dose activity change, negative = inhibition, hits mostly inhibitors; 310,000 tested, 5.4% active; AID 2551; further: potency means the concentration at half of the fitted maximal effect; nearly all actives have a fitted effect of over 60% in size
# Target sequence (P51450 whole entry, looked up, the tested form may be a part): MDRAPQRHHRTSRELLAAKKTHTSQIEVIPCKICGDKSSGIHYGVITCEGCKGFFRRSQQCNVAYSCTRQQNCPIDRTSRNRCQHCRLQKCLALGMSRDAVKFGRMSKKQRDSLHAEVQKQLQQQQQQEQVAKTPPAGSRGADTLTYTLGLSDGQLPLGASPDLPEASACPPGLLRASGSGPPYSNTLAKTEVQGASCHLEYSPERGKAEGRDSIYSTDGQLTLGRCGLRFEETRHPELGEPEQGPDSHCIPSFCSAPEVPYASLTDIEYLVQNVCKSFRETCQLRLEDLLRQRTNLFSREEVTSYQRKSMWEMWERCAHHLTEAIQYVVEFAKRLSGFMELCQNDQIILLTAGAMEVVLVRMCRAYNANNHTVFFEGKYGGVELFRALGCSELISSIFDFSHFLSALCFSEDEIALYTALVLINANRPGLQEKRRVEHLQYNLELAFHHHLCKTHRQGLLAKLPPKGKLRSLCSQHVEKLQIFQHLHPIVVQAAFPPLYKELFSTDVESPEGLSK
#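 Drosophila Schneider cells stably carrying a metallothionein-driven Gal4 DBD–ROR gamma fusion and a UAS-Photinus luciferase reporter were exposed to compound for 1 hr, then induced with copper sulfate (700 uM final) for 20 hr at ambient temperature before luminescence reading.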
# * hit, by the source's call; ? = inconclusive; . = not tested or not shown; ! = not active in a repeat; [ ] = remark or other dose. Unless noted, the call rests on the fitted dose curve; in most records, active means well fitted curve in the direction sought with a large enough effect; inconclusive means small, poorly fitted or top-dose-only effect, or another doubt; inactive means no such curve, though single readings can be large; an effect the other way counts as inactive or inconclusive. Unless noted, on the % scale 0 is the no-effect control and ±100 the full control effect.
SMILES,TDP1 cell noCPT,VP16 counter,IL-1B inflam inh,LDHA inh,TDP1 cell CPT,RORgamma inh
CCCOc1cccc(-c2cc(C(=O)NC(C)C)c3ccccc3n2)c1,.,.,.,-0.5,.,.
COc1ccccc1CCC(=O)Nc1ncc(C)s1,?,5.4%,0.0,-3.7,10.3µM*,-9.5%
O=C(Cc1c[nH]c2ccccc12)NC1(c2ccccc2)CCC1,.,.,.,13.5,.,.
CC(C)(C)OC(=O)C1=NOC2(C=CC(=O)C=C2)C1,.,12.6µM*!,.,.,.,?
Cn1c(=O)[nH]c(=O)c2c1nc(N1CCN(CCO)CC1)n2Cc1ccccc1F,.,.,.,5.5,.,.
O=C(NC1CCCCCC1)C1CCN(S(=O)(=O)c2cccc3cccnc23)CC1,-9.6%,5.8%,-5.4,1.3,-3.1%,64.8%
CCOc1ccc2oc(C(=O)OCC(=O)NC3CCCC3)c(C)c2c1,-9.9%,.,14.1,-2.6,?,.
Cc1nnc(N2CCC(C(=O)N3CCCCC3)CC2)c2nn(-c3ccc(Cl)cc3)c(C)c12,?,-0.5%,-28.3,-5.4,20.6µM*,-1.9%
COCCNC(=S)N1CCC(Cc2ccccc2)CC1,?,-1.6%,6.5,-3.1,?,-30.1%
CCCc1ccc(OCc2ccc(C(=O)N3CCN(c4ccccn4)CC3)o2)c(OC)c1,20.6µM*,.,-10.0,4.7,?,-24.6%[0.365 µM]
O=C(NCCc1ccccc1)c1ccc2c(c1)N(Cc1ccccc1Cl)C(=O)c1ccccc1S2,?,.,.,-2.5,?,.
COc1cc2ccc(-c3ccc4ccccc4n3)cc2cc1OC,6.51µM*,.,-3.6,-8.2,?,.
COc1cc(NS(=O)(=O)c2ccc(N/C=C(\C#N)c3nc4cc(Cl)ccc4o3)cc2)nc(OC)n1,14.6µM*,-3.3%,144.3,-6.0,9.2µM*,?
COC(=O)c1cccc(COC(=O)c2ccc(CNC(C)=O)cc2)c1,.,.,.,4.2,.,.
O=C(O)CNS(=O)(=O)Cc1ccccc1,10.0%,-11.7%,-15.6,-2.8,25.9%,19.0%
O=C(c1cccs1)N1CCCC(c2nc3c(nnn3Cc3ccccc3Cl)c(=O)[nH]2)C1 (stereo unspecified),29.1µM*,-0.5%,-6.2,-8.7,?,?
Clc1ccccc1-c1ccc2ncnc(NCc3cccnc3)c2c1,?,-15.8%,.,2.2,?,?
Cc1c(C(=S)Nc2ccccc2)cnn1-c1ccc([N+](=O)[O-])cc1,?,?,0.0,-2.6,16.4µM*,?
O=C(O)/C=C/C(=O)c1ccc2c(c1)CCc1ccccc1-2,3.66µM*,.,-104.5*,-1.6,4.11µM*,.
CC(=O)N1CCCc2cc(S(=O)(=O)N3CCC(C(=O)Nc4ccc(C)cc4Cl)CC3)ccc21,16.4µM*,.,.,-9.6,14.6µM*,.
O=C(NCCc1ccccc1)C1CCN(Cc2cccc3ccccc23)CC1,?,.,-51.1*,-7.2,?,.
CCCNC(=O)c1cc2c(c(-c3cccc(-c4ccccc4F)c3)n1)[C@@H](CCO)N(C(=O)CC1CC1)C2,?,.,-16.1,0.1,25.9µM*,.
CCOC(=O)CNC(=S)N(Cc1ccccc1)Cc1ccccc1F,?,24.6%,-56.1*,0.6,2.7%,-1.8%
CCOc1ccc(N(C(C)C(=O)NCc2ccco2)S(C)(=O)=O)cc1 (stereo unspecified),-12.7%,8.4%,23.2,1.0,-28.3%,7.0%
C=CCc1cccc(C2Nc3ccccc3C(=O)N2O)c1O (stereo unspecified),-27.2%,?,-5.6,2.5,-20.9%,7.08µM*
SMILES,TDP1 cell noCPT,VP16 counter,IL-1B inflam inh,LDHA inh,TDP1 cell CPT,RORgamma inh
O=c1c(O)c(-c2ccc(O)c(O)c2)oc2cc(O)ccc12,6.68µM*,-14.2%,-83.5*,-9.8,23.1µM*,-0.7%
COc1cccc(NC(=O)c2ccnc(N3CCC(C(=O)NCc4cc(OC)ccc4OC)CC3)c2)c1,16.4µM*,5.4%,-2.4,-1.4,23.1µM*,25.5%
O=C(C1CCN(C2CC(=O)N(c3cccc(Cl)c3)C2=O)CC1)N1CCCC1 (stereo unspecified),?,-11.7%,2.2,-7.0,16.4µM*,-8.6%
O=C(OCc1ccccc1)N1CCC2CC1c1cc(-c3ccc4c(c3)OCO4)ccc12 (stereo unspecified),?,.,8.5,-5.1,14.6µM*,.
CCc1ccc(OCC(=O)NNC(=S)NC(=O)C2CCCCC2)c(Br)c1,?,-22.3%,24.9,-9.3,?,10µM*
C/C(CC(=O)Nc1cc(C)ccn1)=N\NC(=O)c1ccccc1C,-11.0%,?,-12.4,12.2,2.5%,8.91µM*
COc1ccc(-c2nsc(NC(=O)c3oc4ccccc4c3C)n2)cc1,-28.5%,.,.,1.4,?,.
CCN1CCc2c(sc(NC(=S)NC(=O)c3ccccc3)c2C#N)C1,-21.6%,-0.2%,7.3,-0.2,?,-30.0%
Cc1nnc(N2CCC(C(=O)NCCC(C)C)CC2)c2nn(-c3ccc(Cl)cc3)c(C)c12,20.6µM*,.,.,-4.8,?,.
N=C(N)SCc1ccccn1,-28.6%,-24.0%,-11.5,0.3,?,-32.3%
Cc1coc2c(C)c3oc(=O)c(CCC(=O)N[C@H](C(=O)O)C(C)C)c(C)c3cc12,-13.5%,.,-0.7,3.1,8.5%,.
Cc1ccc(-c2[nH]c3ccccc3c2C(C[N+](=O)[O-])c2ccco2)cc1 (stereo unspecified),?,22.4µM*,-1.2,3.6,?,3.1%
CC(=O)c1cccc(NC(=S)NC(=O)c2ccccc2Cl)c1,-9.7%,-85.7%,-12.6,-1.4,-1.3%,12.6µM*
Cc1nc(NC(=O)COc2ccc(Br)cc2)sc1C,.,.,.,2.3,.,.
CCN(CC)CCCNC(=O)C(=O)Nc1ccc2cc[nH]c2c1,.,.,.,6.0,.,.
O=C(OCCN1C(=O)c2cccc3c(N4CCOCC4)ccc(c23)C1=O)c1ccc(Cl)cc1,1.64µM*,-0.6%,-4.3,-2.9,2.06µM*,7.6%
NC1=NC[C@H](Cc2ccc(O)cc2)N1CCC12CC3CC(CC(C3)C1)C2,?,-5.3%,?,-6.8,8.2µM*,0.9%
COc1cccc(NC(=S)NNC(=O)Cn2nc(C(F)F)cc2C(F)F)c1,-0.9%,?,-2.5,-4.5,-22.5%,1.12µM*
CCOc1cc(C=O)cc(Cl)c1OC,.,.,.,1.7,.,.
NC(c1ccccc1)c1csc(Nc2ccccn2)n1 (stereo unspecified),20.6µM*,.,?,-5.3,?,.
CCN(C(=O)Cn1c(C(=O)OC)cc2oc3ccccc3c21)c1cccc(C)c1,18.4µM*,.,.,0.4,11.6µM*,.
